Laboratory results as given in PubChem BioAssay AID977606 (Broad Institute, 2014).
The campaign covered roughly 1,500 compounds. About 430 (29%) were called active. Not all results are given here. Measured potencies and affinities stand elsewhere. A number with no mark means an inactive call. How the calls were made is not given here.

experiment: insulin secretion activators without glucose, dose response, counter-screen for glucose-dependent insulin secretion activators, cell-based, INS-1E, Gaussia luciferase, luminescence, cherry-pick (AID 977606); conditions: INS-1E Gaussia luciferase insulin secretion, no glucose, 100% = twice neutral-control luminescence; series mostly up to 35 µM; activation: at the top concentration;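 further: 0% = median of neutral control wells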

Row | Compound | activation [%]
1 | NS(=O)(=O)c1ccc(CNC(=O)c2cc(S(=O)(=O)N3CCOCC3)ccc2N2CCCC2)cc1 | 6.71
2 | CCOc1ccc2oc(=O)cc(CN3CCOCC3)c2c1 | 5.59
3 | Cc1cccc(NC(=O)c2ccc(OCc3c(C)noc3C)cc2)c1C | 21
4 | CCCNC(=O)c1ccccc1NC(=O)COc1ccc(OC)cc1 | -5.49
5 | COc1ccc(Nc2nc(NCc3cccs3)nc3ccsc23)cc1OC | -8.88
6 | COc1ccc(C(=O)/C=C2\NCCc3cc(OC)c(OC)cc32)cc1OC | -11.3
7 | COC(=O)c1ccc(OC)c(OC2CCCC2)c1 | 11.1
8 | Cc1cccc2nc(-c3ccco3)c(Nc3ccccc3)n12 | 3.49
9 | Cc1ccc(C(=O)c2sc(Nc3ccccc3)c(C#N)c2N)cc1 | 10.1
10 | CNc1ccc2ncc(-c3ccc(OC)c(OC)c3)n2n1 | 14.6
11 | CCCCCCn1c(SCC(C)C)nc2c1c(=O)[nH]c(=O)n2C | 5.74
12 | C/C=C/Cn1c(N2CCCCCC2)nc2c1c(=O)[nH]c(=O)n2C | 2.02
13 | Cn1c(=O)[nH]c(=O)c2c1nc(NC1CCCC1)n2Cc1ccccc1 | -2.64
14 | C/C(Cl)=C/CSc1nc2c(c(=O)[nH]c(=O)n2C)n1C(C)C | 36
15 | CC(C)CCn1c(N2CCCC2)nc2c1c(=O)[nH]c(=O)n2C | 28.9
16 | CN(Cc1ccccc1)c1nc2c(c(=O)[nH]c(=O)n2C)n1Cc1ccccc1 | -4.81

Row | Compound | activation [%]
17 | CCCN1C[C@@H](C)[C@@H](OC)CN(C)C(=O)c2ccc(NC(=O)c3cccc(F)c3)cc2OC[C@H]1C | -6.93
18 | O=C(O)C1Cc2c([nH]c3ccccc23)C(c2ccc3c(c2)OCO3)N1 (stereo unspecified) | 6.64
19 | COc1cc2c(cc1OC)-c1cc(NCc3ccccn3)nc(=O)n1CC2 | -6.24
20 | CCOc1ccc(CCNS(=O)(=O)c2cn(C)cn2)cc1OCC | -10.6
21 | CC(=O)N1CCN(C(=O)COC(=O)c2ccc(S(C)(=O)=O)cc2)CC1 | 39.2
22 | CC(C)(C)NC(=O)N1c2ccccc2Sc2ccccc21 | 11.4
23 | CCn1ncc2c1C(=O)NC1c3ccccc3C(=O)N21 (stereo unspecified) | 0.44
24 | O=C(NNC(=O)c1cc2cc3ccccc3nc2s1)c1cccc(C(F)(F)F)c1 | -11
25 | Cc1cc(C)cc(C(=O)NC(=S)Nc2ccc(-c3cc4ccccc4oc3=O)cc2)c1 | 13.7
26 | C=CCn1c(-c2csc(-c3ccc(OC)c(OC)c3)n2)n[nH]c1=S | -1.01
27 | COc1ccc(-c2nc(CCl)cs2)cc1OC | 5.17
28 | O=C(c1ccccc1)N(C(=O)c1ccccc1)N1CCCC1 | 3.14
29 | CN(c1ccc(C(=O)N2CCN(Cc3ccccc3)CC2)cc1)S(=O)(=O)c1ccccc1 | -21.2
30 | CCn1nc(NC(=O)c2ccco2)c2cc3ccccc3nc21 | 1.13
31 | CCCn1nc(NC(=O)c2ccco2)c2cc3ccccc3nc21 | 4.53
